Source: PubChem BioAssay
Most compounds without a hit are left out; they make up all but 1.3% or so of the library.
GLD-1 TGE inh – GLD-1/TGE RNA complex disruptors, primary screen, biochemical, fluorescence polarization; Female germline-specific tumor suppressor gld-1 (Caenorhabditis elegans), Q17339; 320,000 compounds, 0.44% hits; inhibition, % at 5.96 µM; AID 2280, 2010; purified GLD-1 + fluorescein TGE RNA;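 active = percent inhibition above a per-plate cutoff, the plate mean of test compounds plus 3 SD, cut at about 30% in these data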;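 also: 0% = DMSO wells with GLD-1 and probe and 100% = wells lacking GLD-1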
Bcl-xL primary – inhibitors of human Bcl-xL, primary screen, biochemical, fluorescence polarization, HTS. Bcl-2-like protein 1 (Homo sapiens), Q07817. GST-Bcl-xL / FITC-Bim BH3 peptide fluorescence polarization. inhibition, % at 10.9 µM. 320,000 compounds, 0.7% hits. AID 2129, 2009;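 active = inhibition above the mean of all tested compounds plus 3 SD, cutoff set per campaign, cut at about 30% in these data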;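 also: 0% = DMSO wells and 100% = unlabeled Bim-BH3 peptide competitor; inhibitors lower millipolarization by displacing the labeled peptide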
Target sequence (Q07817 whole entry, looked up): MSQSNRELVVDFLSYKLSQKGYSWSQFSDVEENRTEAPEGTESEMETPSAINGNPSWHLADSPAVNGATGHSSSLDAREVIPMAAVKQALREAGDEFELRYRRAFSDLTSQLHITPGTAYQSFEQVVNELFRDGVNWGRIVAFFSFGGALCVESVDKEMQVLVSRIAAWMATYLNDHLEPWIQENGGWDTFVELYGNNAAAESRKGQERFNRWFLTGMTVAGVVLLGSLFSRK
EBV gp42 inh – Epstein-Barr virus gp42 inhibitors, primary screen, biochemical, uHTS, fluorescence polarization | inhibition, % (tested at 21.74 µM) | Fluorescence polarization binding assay, mP read-out | 220,000 compounds, 0.42% hits | AID 1085, 2008 | Glycoprotein 42 (Epstein-Barr virus (strain AG876)), Q1HVG2; in the data active = inhibition above about 50%
Target sequence (Q1HVG2 whole entry, looked up): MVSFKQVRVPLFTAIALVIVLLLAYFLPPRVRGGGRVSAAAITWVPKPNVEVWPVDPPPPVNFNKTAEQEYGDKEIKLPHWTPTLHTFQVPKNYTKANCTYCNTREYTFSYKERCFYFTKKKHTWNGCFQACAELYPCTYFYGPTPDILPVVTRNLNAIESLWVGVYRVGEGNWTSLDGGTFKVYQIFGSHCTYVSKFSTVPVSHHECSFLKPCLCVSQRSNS
MEX-5 binding – MEX-5 zinc finger RNA-binding disruptors – biochemical, C. elegans, fluorescence polarization, MLPCN library, primary screen; Zinc finger protein mex-5 (Caenorhabditis elegans), Q9XUB2; 300,000 compounds, 0.38% hits; MEX-5/FITC-TCR2 RNA binding; stronger effect = lower value; activity score (negative = inhibition of binding), % at 10 µM;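 active = inhibition past about -25% in most replicates, and total fluorescence under double the plate's negative control median, limit read from the data; inconclusive = replicates evenly split on the limit, or fluorescence at least double controls; inactive = too little inhibition in most replicates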;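 also: 0% = DMSO and -100% = 5 µM competing unlabeled TCR2 RNA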
MCL1-BIM inh – inhibitors of MCL1 binding to BIM-BH3, primary screen, biochemical, fluorescence polarization. AID 2057, 2009. inhibition, % at 10.9 µM. 320,000 compounds, 0.68% hits. Induced myeloid leukemia cell differentiation protein Mcl-1 (Homo sapiens), Q07820. GST-MCL1 / FITC-Bim-BH3 fluorescence polarization;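 active = inhibition above the mean inhibition of all tested compounds plus 3 SD, set per campaign, cut at about 40% in these data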;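 also: 0% = DMSO wells and 100% = unlabeled Bim-BH3 peptide control; higher means more loss of mP so more displacement of Bim peptide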
The depositor's hits bear a star; ? = inconclusive; nt = no result given.

SMILES	GLD-1 TGE inh	Bcl-xL primary	EBV gp42 inh	MEX-5 binding	MCL1-BIM inh
CCN(CC)c1ccc2cc(S(=O)(=O)c3ccc(C)cc3)c(=O)oc2c1	-39	-8	142*	-77*	-24
COc1cc(SC)ccc1C(=O)N(CC(=O)Nc1ccccc1Br)Cc1ccco1	1	-6	nt	1	-4
COc1ccc(N(C(=O)c2cccnc2)S(=O)(=O)c2cc(OC)ccc2OC)cc1	-4	3	nt	-1	3
CC1(OC(=O)c2ccco2)C(=O)C=C2C=C(c3ccc(C#N)cc3)OC=C2C1=O (stereo unspecified)	13	12	nt	-20	19
CN(CC(=O)O)Cc1nc2ccccc2[nH]1	1	1	8	1	5
COCCn1c(SCc2nc3sc(C(=O)OC)c(C)c3c(=O)[nH]2)nc2ccccc21	-20	-31	-48	-1	-45
Cc1nc2sc(-c3ccccc3)cc2c(=O)n1N	1	12	-12	-32*	-5
Cc1ccc(-c2ccc(=O)n(CC(=O)NCCN3CCCCC3C)n2)cc1 (stereo unspecified)	12	34*	-12	-1	41*
O=Cc1ccc2ccc3cccnc3c2n1	3	6	nt	-34*	10
COc1ccc(C2C(C(=O)c3ccco3)=C(O)C(=O)N2c2nnc(C)s2)cc1OC (stereo unspecified)	19	45*	nt	-12	43*
COc1ccc(OC)c(/C=C2\N=C(c3ccccc3)OC2=O)c1	-6	-23	nt	1	-47
Cc1ccc(S(=O)(=O)N(C)c2ccc3c(ncn3C)c2[N+](=O)[O-])cc1	-1	3	nt	1	0
CCCN(CCC)C(=O)NC1CC(=O)N(c2ccc(OC)cc2)C1 (stereo unspecified)	-5	1	-3	-2	-8
COc1cc(C(c2c(C(=O)O)[nH]c3ccccc23)c2c(C(=O)O)[nH]c3ccccc23)ccc1OCc1ccccc1	0	3	nt	?	68*
COC(=O)CCC(=O)OC1(C)C(=O)C2=CN(CCCOC(C)C)C(c3ccc(OC)cc3)=CC2=C(Br)C1=O (stereo unspecified)	26	42*	35	?	45*
Cc1ccc(N2C(=O)C3CCC(C)(C2=O)C3(C)C)cc1C (stereo unspecified)	7	38*	-4	3	-2
COc1cccc(C(=O)NCC(=O)NNc2ncnc(N)c2[N+](=O)[O-])c1	6	-2	-6	-32*	-3
CCOCCCNC1=C(Cl)C(=O)c2ccccc2C1=O	-1	34*	-30	-4	33
O=C(NNc1ccccc1[N+](=O)[O-])Nc1ccc(Cl)c(Cl)c1	4	6	7	2	7
OCCOCCOc1ccc(-c2nn[nH]n2)cc1	0	3	-2	0	-3
CCOC(=O)c1c(S(=O)(=O)NCc2ccco2)c(C)n(C)c1C	-2	6	nt	2	5
CCOC(=O)N1CCN(Cc2ccccc2Cl)CC1	87*	-2	-14	nt	-5
COC(=O)C(NS(=O)(=O)c1ccc(C)cc1)c1ccccc1 (stereo unspecified)	6	5	-8	2	-3
Oc1oc(-c2ccccc2)nc1/C=N/c1nccs1	2	8	-26	-9	2
COc1ccc(CNCC(=O)Nc2cc(OC)cc(OC)c2)cc1	-2	2	nt	-1	0
SMILES	GLD-1 TGE inh	Bcl-xL primary	EBV gp42 inh	MEX-5 binding	MCL1-BIM inh
COc1ccc(C2C(C(=O)c3ccco3)=C(O)C(=O)N2c2nnc(C)s2)cc1 (stereo unspecified)	24	26	43	-6	32
CCOc1cc(N2CCOCC2)c(OCC)cc1NC(C)C(=O)N1CCN(CC)CC1 (stereo unspecified)	nt	nt	-22	-28*	nt
Nc1ccc2nc(CCCO)[nH]c2c1	0	3	-12	-49*	2
c1ccc2nc(N3CCCC3)c(N3CCCC3)nc2c1	22	39*	4	3	44*
CS(=O)(=O)Oc1ccc2c(c1)O/C(=C\C=C\c1ccccc1)C2=O	28	9	-7	-42*	9
Brc1cc2c(cc1Br)OCCOCCOCCO2	2	11	-6	-1	8
c1ccc(-c2ccnc3nc(N4CCN(c5ccccc5)CC4)nn23)cc1	3	2	72*	-10	0
Cc1cc(C(=O)N/N=C2\CC(=O)CC(C)(C)C2)c2ccccc2n1	63*	18	-5	-4	22
O=C1CCNc2c(Cl)cc(Cl)cc21	24	32*	71*	-5	29
CC(C)(C)NC(=O)CN(CCN1CCOCC1)C(=O)CNS(=O)(=O)c1ccccc1	6	-4	nt	0	-4
COC(=O)C(C)NC(=O)C1CCCN1C(=O)CNC(=O)OCc1ccccc1 (stereo unspecified)	-4	-3	nt	3	3
CN1c2cccc3cccc(c23)N(C)C1(C)C	-6	10	-20	1	7
O=C(N/N=C/c1cc(Cl)cc([N+](=O)[O-])c1O)c1ccccc1NS(=O)(=O)c1cccs1	-3	-2	-2	-47*	9
Nc1scc2c(C(=O)N/N=C/c3ccc(Cl)cc3)nn(-c3ccccc3)c(=O)c12	11	43*	-9	-4	40*
Cc1ccc(-n2c(SC3CCOC3=O)nc3ccccc3c2=O)cc1 (stereo unspecified)	4	31*	4	1	9
O=C1COc2ccccc2N1Cc1c(F)cccc1Cl	-2	47*	nt	2	8
COc1ccccc1Nc1nc2ccc(C)cc2cc1C#N	4	0	57*	-3	-3
COc1ccc2c(c1O)-c1ccccc1CCN(C)C2	4	1	-9	3	0
COc1ccc2ccccc2c1-c1csc(N)n1	1	6	nt	2	8
NC(=O)c1ccc(N=Nc2c(O)c3ccccc3[nH]c2=O)cc1	3	6	65*	-4	2
COc1ccc(-c2nc(-c3ccccc3)nc(N3CCN(C)CC3)c2C#N)cc1	3	4	12	-1	-2
CCOC(=O)C1CCN(C(=O)COC(=O)c2ccccc2C(=O)c2ccc(Cl)cc2)CC1	4	1	nt	2	-3
Cn1c(SCC(=O)N2CCCCCC2)nc2c(c1=O)SCC2	-1	0	nt	1	5
COc1ccc(-n2cc(CNCc3cnc4ccccn34)c(-c3cccc(F)c3)n2)cc1	-5	6	4	-37*	-1
